Compound activity as filed in PubChem BioAssay.
Most compounds without a hit are left out; they make up all but 5.8% or so of the library.
VP16 counter: Gal4-VP16 reporter inhibition counter-screen; Drosophila S2 Gal4-VP16 UAS-luciferase, luminescence, 20 h; 3.5% of 310,000 active; Potency, µM (highest dose often 53.6 µM), inactives show at the top dose activity, negative = inhibition, most hits filed as inhibitors;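 further: Gal4-VP16 expression switched on by copper sulfate through the metallothionein promoter; potency means the concentration at half of the fitted maximal effect; on the % scale 0 is the no-effect control and ±100 the full control effect; nearly all actives have a fitted effect of over 50% in size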
TRPV1 ag: activates the human vanilloid receptor TRPV1. AID 540275. TRPV1-expressing cells, Fluo-8 calcium influx, agonist mode. Q8NER1. activation, % at 8.33 µM. 0.19% of 320,000 active; in the data active means activation above about 80%; inconclusive means between about 30% and that limit; further: 0% is about no effect
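Cells expressing TRPV1 were dye-loaded with Fluo-8 and read kinetically: 10 s baseline, 3 min after compound (agonist portion), then 2 min after EC20 capsaicin (allosteric enhancer portion). Calcium-bound dye fluorescence at 480/520 nm.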
uPA generation: inhibitors of cell surface uPA generation | cell surface uPA generation assay, qHTS | Potency, µM (doses to about 38.3 µM), for the others: top-dose activity change, negative = inhibition, usual class: inhibitors | 0.31% of 330,000 active | AID 540303; active means well fitted inhibition curve with a large enough effect; inconclusive means small, poorly fitted or top-dose-only effect; inactive means no such curve, though single readings can be large or run the other way; tested in mouse RAW 264.7 cells; further: potency means the concentration at half of the fitted maximal effect; on the % scale 0 is the no-effect control and ±100 the full control effect; nearly all actives have a fitted effect of over 55% in size
TRPV1 PAM: potentiators of human vanilloid receptor 1 (TRPV1) | TRPV1-expressing cells, Fluo-8 calcium influx, capsaicin EC20 potentiation | AID 540277 | 0.02% of 320,000 active | Q8NER1 | potentiation, % at 8.33 µM; in the data active means potentiation above about 80%; inconclusive means between about 30% and that limit; further: 0% is about no effect
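TRPV1-expressing cells were cultured overnight at 35.5C and loaded with Fluo-8 calcium dye for 40 to 90 min at room temperature. After a 10 s baseline, compound was added and calcium influx was read kinetically for 3 min (ex 480/em 520 nm).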
RORg inh: inhibitors of mouse ROR gamma transcriptional activity; 5.4% of 310,000 active; Drosophila S2 Gal4-RORgamma UAS-luciferase reporter, 20 h; Potency, µM (highest dose often 53.6 µM), for the others: at the highest dose activity change, negative = inhibition, most hits filed as inhibitors; P51450; AID 2551; further: potency means the concentration at half of the fitted maximal effect; on the % scale 0 is the no-effect control and ±100 the full control effect; nearly all actives have a fitted effect of over 60% in size
Target sequence (P51450 whole entry, looked up, the tested form may be a part): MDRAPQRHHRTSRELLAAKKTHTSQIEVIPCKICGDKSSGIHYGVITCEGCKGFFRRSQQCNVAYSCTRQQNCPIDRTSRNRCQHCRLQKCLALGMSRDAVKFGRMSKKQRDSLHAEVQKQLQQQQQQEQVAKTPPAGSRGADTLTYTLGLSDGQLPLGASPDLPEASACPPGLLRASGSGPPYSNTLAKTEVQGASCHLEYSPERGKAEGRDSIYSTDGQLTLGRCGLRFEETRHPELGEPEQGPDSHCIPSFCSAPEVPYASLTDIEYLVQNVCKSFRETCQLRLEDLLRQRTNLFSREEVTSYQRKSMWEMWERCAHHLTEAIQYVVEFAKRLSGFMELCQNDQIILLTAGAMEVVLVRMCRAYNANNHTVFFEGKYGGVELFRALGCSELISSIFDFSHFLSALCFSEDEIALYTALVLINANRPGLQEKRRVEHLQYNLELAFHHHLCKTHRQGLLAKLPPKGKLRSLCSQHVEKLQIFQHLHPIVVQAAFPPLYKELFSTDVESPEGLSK
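Drosophila Schneider cells stably carrying a metallothionein-driven Gal4 DBD–ROR gamma fusion and a UAS-Photinus luciferase reporter were exposed to compound for 1 hr, then induced with copper sulfate (700 uM final) for 20 hr at ambient temperature before luminescence reading.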
Starred values were filed as active, the others as inactive; ? = inconclusive; . = no result given; ! = repeats disagree; [ ] = remark or other dose. Unless noted, the call rests on the fitted dose curve; in most records, active means well fitted curve in the direction sought with a large enough effect; inconclusive means small, poorly fitted or top-dose-only effect, or another doubt; inactive means no such curve, though single readings can be large; an effect the other way counts as inactive or inconclusive.

SMILES	VP16 counter	TRPV1 ag	uPA generation	TRPV1 PAM	RORg inh
Cc1onc(-c2ccccc2Cl)c1C(=O)Nc1ccc(F)c(F)c1	11%	-2	1%	13	-5%
Cc1cc(C)c(S(=O)(=O)c2ccccc2)c(N(C)C)n1	8%	5	-3%	-3	-29%
Cc1oc2cc3c(C(=O)N4CCCCC4)c(C)oc3cc2c1C(=O)N1CCCCC1	?	2	?	-3	2µM*
Cc1ccc(-c2cc(NC(=O)CCl)n(-c3ccccc3)n2)cc1	5µM*	0	-14%	22	6.3µM*
CCC1=NN(C(=O)CCc2ccccc2O)C(O)(C(F)(F)F)C1 (stereo not drawn)	?	-1	7%	0	10µM*
COc1ccc(OCCCC(=O)Nc2ncn[nH]2)cc1	1%[10 µM]	1	4%	20	-5%
Clc1c(CSc2nc3ccccc3o2)nc2ccccn12	7.1µM*	1	11%	0	?
COC(=O)c1ccc(NC(=S)N2CCN(Cc3cccc(C)c3)CC2)cc1	?	.	.	.	11µM*
CCc1ccc2oc(-c3ccc(OC)cc3)cc(=Nc3cccc(C(=O)O)c3)c2c1	11µM*	?	-9%	-11	?
O=C(/C=C/c1ccccc1Cl)c1ccc(O)cc1	?	?	-14%	-8	10µM*
COc1cc(OC)c(OC)cc1/C=N/NC(=S)NCCN1CCOCC1	7.1µM*	2	5%	-2	4µM*
COc1cccc(-c2nnc(-c3ccc(C)o3)o2)c1	?	2	-9%	12	11µM*
CCOCC(=O)Nc1nc2ccc(C)cc2s1	-29%	26	-8%	-24	-39%
CN(C)c1ccc(N=Cc2nc(-c3ccccc3)oc2OC(=O)c2cccc(Cl)c2)cc1	?	80*	1%	-11	?
Cc1ccc(C)c(NC(=O)c2cc(-c3ccccc3)nn2-c2ccccc2)c1	22µM*	-1	-4%	1	15%
Cc1cccc(NC(=S)NNC(=O)c2ccccc2OC(F)F)c1	?	-2	-2%	2	?
Cc1nn(C)c(C(=O)Nc2ccc(Cn3cccn3)cc2)c1[N+](=O)[O-]	-7%	11	5%	-25	-30%
COc1cc(/C=C/C(=O)NCCn2c(C)cc3ccccc32)cc(OC)c1OC	-6%	1	18%	8	40%
Cc1ccc(-c2csc(NCCn3c(C(F)(F)F)nc4ccccc43)n2)cc1	-25%	?	?	0	-14%
C[N+]12CCCC[C@@H]1CCC(=C(c1cccs1)c1cccs1)C2 (stereo partly drawn)	-2%	.	.	.	31%
Nc1cnn([C@@H]2O[C@H](CO)[C@@H](O)[C@H]2O)c(=O)n1	5%	.	.	.	5%
COc1ccc(C/C(C)=N/NC(=S)Nc2ccc(Cl)cc2)cc1	?	2	0%	7	11µM*
CCOC(=O)C1=C(c2ccccc2)NC(=O)NC1c1ccc(OC)cc1OC (stereo not drawn)	9%	-4	-1%	6	1%
CC1=NN(c2ccc(C)c(C)c2)C(=O)/C1=C\C=C\c1ccc([N+](=O)[O-])o1	?	1	-15%	15	10µM*
Cc1ccc(C(=O)Nc2ccccc2C(=O)O)cc1S(=O)(=O)Nc1ccc(Br)cc1	.	.	6%	.	.
SMILES	VP16 counter	TRPV1 ag	uPA generation	TRPV1 PAM	RORg inh
CC(=O)Nc1ccc(C=NNc2nnc(NN=Cc3ccc(NC(C)=O)cc3)c3ccccc23)cc1	.	.	-8%	.	.
N#C/C(=C\c1cccs1)C(=O)Nc1nccs1	?	0	-2%	?	7.1µM*
Cc1ccccc1C1CC(=O)Oc2cc(C)c(Cl)c(C)c21 (stereo not drawn)	-5%	.	.	.	3%
CCCCCn1nc(C)c(/C=N/NC(=O)c2ccoc2C)c1C	8.9µM*	-5	-11%	?	?
Cc1ccc(CNC(=S)N2CCOCC2)cc1	-10%	?	-18%	0	-17%
CCCn1c(C)nc2c(NCCCCN(C)C)nc(C)nc21	7%	.	.	.	-2%
COc1cc(C(=O)NCCC(=O)NC(C)C)cc(OC)c1OC	8%	0	2%	-26	-9%
CCOc1ccccc1OCC(=O)N/N=C(\C)Cc1ccc(OC)cc1	3%	-4	-11%	5	23%
CCc1ccc(OCC(=O)NC(=S)Nc2cccc(CO)c2)c(Br)c1	10µM*	-3	-6%	-6	11µM*
O=C(N/N=C/c1cc(Cl)cc([N+](=O)[O-])c1O)c1ccccc1NS(=O)(=O)c1cccs1	10µM*	-7	4%	28	2.8µM*
CCOC(=O)c1ccc(NC(=S)NC(=O)c2cncc(Br)c2)cc1	?	-3	2%	13	2.2µM*
COc1cc(NC(=O)Cn2nc(C(F)(F)F)c(Br)c2C)cc([N+](=O)[O-])c1	18µM*	-4	-2%	-29	?
COc1ccc(/C(C)=N/Nc2cccc(C(=O)O)c2)cc1OC	-23%	-6	-7%	2	-3%
CC(=O)c1ccc(NC(=S)Nc2ccc(Br)c(Cl)c2)cc1	0%	-2	-1%	-1	-31%
O=c1c2cc(N3CCOCC3)ccc2[nH]c(=S)n1CCc1ccccc1	3.2µM*	-1	-2%	-5	2µM*
COc1ccc(C2C(C(=O)c3ccccc3)=C(C)Nc3nc4ccccc4n32)c(OC)c1 (stereo not drawn)	-2%	0	0%	7	6.3µM*
C/C(=N\NC(=O)c1ccccc1O)C1C(=O)c2ccccc2C1=O	3.2µM*	-2	1%	14	3.5µM*
O=C(COc1ccc2ccccc2c1)NCCc1ccc2c(c1)OCCO2	-7%	5	2%	3	22%
O=C(CSCc1ccccc1)N/N=C/c1ccccc1OCc1ccccc1	-5%	3	1%	-11	-7%
CCOC(=O)C1OC1C(=O)N[C@@H](CC(C)C)C(=O)NCCC(C)C (stereo partly drawn)	4%	.	.	.	26%
OC(c1cc(C(F)(F)F)nc2c(C(F)(F)F)cccc12)C1CCCCN1 (stereo not drawn)	-6%	2	?	-9	-29%
CNC(=S)N/N=C/c1cn(Cc2c(F)cccc2Cl)c2ccccc12	5µM*	-2	9%	7	0.45µM*
CC1CCN(c2ccc(NC(=S)NC(=O)c3ccc(-c4cccc([N+](=O)[O-])c4)o3)cc2)CC1	7.1µM*	-2	.	6	1.6µM*
COC(=O)N1CCC2(CC1)CN(C(=O)Nc1cccc(F)c1)C2	11%	.	.	.	5%
Cc1ccc2cccnc2c1	1%	.	.	.	-12%
CCOc1ccc(CCNC(=O)COC(=O)CSc2ccc(C)cc2)cc1OCC	.	0	-6%	24	.
Cc1nc2ccccc2n1/N=C/c1ccc([N+](=O)[O-])s1	6.3µM*	?	1%	15	-51%
COC(=O)C1=C[C@@H](C(=O)OC)[C@@H]2C3=C(C(=O)[C@@]2(C)NC(=O)c2ccccc2)[C@H](C)[C@@H]2C(=O)N(Cc4ccccc4)C(=O)[C@@H]2[C@@H]3C1	-8%	.	.	.	6%
CCN(CC)S(=O)(=O)c1cccc2cccnc12	3%	-2	3%	3	1%
